Here are results for 68 compounds from ChEMBL document CHEMBL4513216, “Probing the Open Global Health Chemical Diversity Library for Multistage-Active Starting Points for Next-Generation Antimalarials” (ACS Infect Dis, 2020).

About 8,600 (12%) of roughly 69,000 compounds showed an effect of 50% or more. The list comes from a sample in which strong results are over-represented; it also holds similar structures and randomly drawn compounds.

For the assay, the system named is Plasmodium berghei. The assay is described as follows: Screen against P. berghei liver stage (PbLuc), transformed with Luciferase, at 10uM. Type of assay: functional, HepG2. To be noted: tested at 10 uM.
For the compound `O=C(c1ccccc1-c1nc[nH]n1)N1CCOC(C(F)(F)F)C1` (stereo not drawn), the INHIBITION amounted to 7.15%.

Regarding `CS(=O)(=O)c1ccccc1NCc1ccc(Cn2ccnc2)cc1`, the INHIBITION was found to be 52%.

For the compound `COc1c(CNC(c2ccccc2)c2ccc(F)cc2)c(C)nn1C` (stereo not drawn), the INHIBITION is listed as 35.4%.

On to `Cc1nc(C2CCN(S(C)(=O)=O)CC2)nc(N2CCCC2)c1C`, for which the INHIBITION turned out to be 11.25%.

Turning to `O=S(=O)(Cc1ccccc1)N1CCCn2cnc(CN3CCCC3)c2C1`, the INHIBITION worked out at -17.7%.

As for `O=C(c1ccco1)N1CCO[C@@H]2CN(c3ccccn3)CC[C@@H]2C1`, the INHIBITION was -26.5%.

With `O=C(c1ccc[nH]1)N1C[C@@H]2CC[C@H]1CN(c1ncccn1)C2`, the INHIBITION is on record as -16.5%.

On to `c1ccc(N2CCCC3(CCN(Cc4ccsc4)C3)C2)nc1` (stereo not drawn), for which the INHIBITION is on record as 37.1%.

For the compound `CCn1c(C)nc2cc(NC(=O)CC3CCCCO3)ccc21` (stereo not drawn), the INHIBITION is reported as 27.5375%.

`OCCN1CCCCC1C1OCCO1` (stereo not drawn): the INHIBITION was -45.2%.

Regarding `O=C(c1ccc[nH]1)N1CCn2cc(Cn3cncn3)nc2C1`, the INHIBITION was 10.8%.

In the case of `CCSCCC(=O)NCCn1nc2ccccn2c1=O`, the INHIBITION was determined as 37.7%.

`COc1cccc2c1OCC(NCc1cnn(-c3ccccc3)c1)C2` (stereo not drawn): the INHIBITION was determined as 62.8%.

For the compound `O=C(c1cnccn1)N1CCC2(CC1)CC(Oc1ccccc1)CO2` (stereo not drawn), the INHIBITION was 41.3%.

Consider `CCOc1nnc(CN2CCN(CCOC)C(CC)C2)s1` (stereo not drawn), for which the INHIBITION stood at 28.6%.

In the case of `CS(=O)(=O)NCc1noc2c1CN(C(=O)C1CCC1)CC2`, the INHIBITION was 18.6%.

Consider `CC(C)CNC(=O)COc1cccc[n+]1[O-]`, for which the INHIBITION was determined as -12.1%.

On to `CC(C)C(=O)N1CCC(C)(c2cc(O)[nH]n2)CC1`, for which the INHIBITION amounted to -4.87%.

On to `Cn1cc(C(O)CNC(=O)c2cc(Br)ccc2Cl)cn1` (stereo not drawn), for which the INHIBITION was 19.8%.

On to `O=C(O)c1ccccc1CN1CCCC(Cc2ccn[nH]2)C1` (stereo not drawn), for which the INHIBITION was determined as 7.721%.

For `O=S(=O)(C1CC1)N1CCc2onc(COc3ccccn3)c2C1`, the INHIBITION amounted to 61.5%.

Take `CCN(Cc1cccc(Cl)c1)Cc1ncc(C(C)(C)C)o1`: the INHIBITION came out at 49%.

`Cn1cc(-c2nc(CN3CCCCC3Cn3cncn3)cs2)cn1` (stereo not drawn): the INHIBITION was determined as -91.6%.

For `COCC(=O)N1CC[C@@H]2O[C@@H](C)C[C@H]2C1`, the INHIBITION is on record as 10.1%.

Consider `CNS(=O)(=O)c1ccc(CNC(=O)C2CCCO2)cc1` (stereo not drawn), for which the INHIBITION is 54.3%.

As to `CCC(CC)C(=O)NC1CCCc2nc(N3CCOCC3)ncc21` (stereo not drawn), the INHIBITION came to 7.52%.

Consider `CC=C(C)C(=O)NS(=O)(=O)c1ccc(C(F)(F)F)cc1`, for which the INHIBITION is listed as 13.2%.

Consider `Cc1ccc2c(c1)c(CNC(=O)C1CC(=O)N(C3CCCC3)C1)nn2C` (stereo not drawn), for which the INHIBITION is reported as 38.5%.

In the case of `CN(C)c1nc2c(c(N(C)C)n1)CCN(C(=O)CN1CCC(O)CC1)C2`, the INHIBITION turned out to be 56.1%.

Regarding `CCOc1cccc(NC(=O)c2cc(C)on2)n1`, the INHIBITION worked out at 44.1%.

As to `Cc1sc(C(=O)O)cc1S(=O)(=O)Nc1c(F)cccc1-n1cccn1`, the INHIBITION is -28.8%.

For `O=C(CCc1ccsc1)N1CCC(N2CCNC2=O)CC1`, the INHIBITION was 19.5%.

`CN1CCC(N(C)C[C@H]2CC[C@@H](Cc3ccc4c(cnn4C)c3)O2)CC1`: the INHIBITION was 14.9%.

Take `CN1C(=O)CCCC12CCCN(C(=O)c1cccc(C(F)(F)F)c1)C2` (stereo not drawn): the INHIBITION is reported as 40.8%.

As to `Cc1nc(C(C)C)sc1C(=O)N1CCC(N2CCSCC2)CC1`, the INHIBITION is given as 1.86%.

With `CCC(C)[C@H](N)c1nnc(SCC(=O)Nc2cc(C)ccc2C)o1` (stereo partly drawn), the INHIBITION turned out to be 22.2%.

In the case of `COCCN1CCC2(CCCN(c3ncc(F)cn3)C2)C1` (stereo not drawn), the INHIBITION is recorded as 24.9%.

`N#CCCCS(=O)(=O)NC1(c2ccc(F)cc2)CC1`: the INHIBITION is listed as 26.4%.

Consider `CCN(CC)C(=O)CCc1nc(-c2cnn3c(C)cc(C)nc23)no1`, for which the INHIBITION is on record as 57.7%.

`NC(=O)Cn1ccc(O)c(Cc2ccc(Cl)cc2Cl)c1=O`: the INHIBITION was 71.9%.

As for `Cc1cc(CN2CC[C@H]3C[C@H](c4nccs4)O[C@@H]3C2)no1`, the INHIBITION is recorded as 25%.

As for `CC(=O)Nc1sccc1C(=O)C(C)(C)C`, the INHIBITION was 77.7%.

As to `CN(C)C(=O)c1cccnc1SCc1ccccc1C#N`, the INHIBITION is given as 1.61%.

Consider `N#Cc1cccc(OCc2ccoc2C(=O)N2CCCCCC2)c1`, for which the INHIBITION is 5.91%.

As to `Clc1cccc(N2CCC(NCc3ncc[nH]3)C2)c1` (stereo not drawn), the INHIBITION came out at 34.1%.

In the case of `CC(C)c1nnc2n1CCN(CC(=O)N1CCc3sccc3C1)C2`, the INHIBITION is -12.915%.

With `CCc1nnc2n1CCN(C(=O)CN(C)Cc1ccccc1)C2`, the INHIBITION is 20.1%.

In the case of `CC(C)CCOCCNC(=O)Nc1ccc(F)c(C(N)=O)c1`, the INHIBITION is recorded as -25.9%.

`O=C(c1ccnnc1)N1CCN2C[C@H](OCc3cccnc3)C[C@H]2C1`: the INHIBITION was determined as 26.4%.

Turning to `COc1ccc(CN2CCCn3cnc(COC(C)C)c3C2)cc1`, the INHIBITION was determined as 56.7%.

With `CCc1cc(C(F)(F)F)c2c(C3CCCN(C(=O)COC)C3)noc2n1` (stereo not drawn), the INHIBITION is on record as -8.12%.

Take `Cc1noc(C)c1CC(=O)NCC(CC(C)C)N1CCOCC1` (stereo not drawn): the INHIBITION turned out to be 62.8%.

For the compound `COc1cc(NCC(O)CN2CCCCCC2)ncn1` (stereo not drawn), the INHIBITION turned out to be -25%.

For `CCCOc1ccc(CN)c(OC(F)F)c1`, the INHIBITION is 45.2%.

As for `Cc1cnn(CCNCC(=O)Nc2ccc(Br)cn2)c1`, the INHIBITION worked out at -37.7%.

In the case of `Cc1nn(C)c2sc(C(=O)N3CCCC(n4ccnc4C)C3)cc12` (stereo not drawn), the INHIBITION is recorded as 28.4%.

For the compound `O=C(Nc1cc(CCC2CCN(CCO)CC2)ccn1)c1ccccn1`, the INHIBITION is 52.8%.

On to `CNC(=O)[C@@]12CCC3(CCN(C(=O)COC)CC3)[C@@H]1CN(S(C)(=O)=O)C2`, for which the INHIBITION is given as -16.2%.

For `CCn1c(-c2ccccc2)nn(CC(=O)NCCc2c[nH]cn2)c1=O`, the INHIBITION is listed as 31.4%.

In the case of `Cc1csc2ncnc(N3CCC(Cn4cc(C(C)(C)O)nn4)CC3)c12`, the INHIBITION is given as 84.2%.

Turning to `COCCN1C(=O)[C@@H]2CC[C@H]1CN(S(=O)(=O)c1cccc(Cl)c1)C2`, the INHIBITION amounted to 32.2%.

As for `CCN1CC[C@@]2(C(=O)N(C)C)CCN(S(=O)(=O)c3ccccc3)CC[C@@H]12`, the INHIBITION is on record as -89.8%.

For the compound `CCc1nc(Cn2c(=O)c3c(C(F)(F)F)cc(C)nc3n2C)no1`, the INHIBITION turned out to be 10.5%.

Take `O=C(CN1CCC(OCC2CCCO2)CC1)NCC(F)(F)F` (stereo not drawn): the INHIBITION is 1.2%.

Regarding `CCc1ncc2c(n1)CN(CC(=O)Nc1cc(C)on1)CC2`, the INHIBITION is reported as -7.31%.

With `c1cnc(N2C[C@H]3CCN(CC4CC4)C[C@H]3C2)cn1`, the INHIBITION was found to be 58.4%.

Turning to `CS(=O)(=O)N1CCCCC12CCN(C(=O)c1ccccc1)C2` (stereo not drawn), the INHIBITION is 61.8%.

As to `CCn1nc(CC(C)C)cc1C(=O)NCCS(=O)(=O)N(C)C`, the INHIBITION is 7.25%.
